Bioassay records deposited in PubChem BioAssay by National Center for Advancing Translational Sciences (NCATS).
Shown are actives, neighbours in structure and some others; about 0.5% of the full set was active somewhere.
B2AR arrestin: recruits beta-arrestin to the human beta2-adrenergic receptor; hit rate 0.02% among 330,000; Potency, µM (series often up to 46.1 µM), for the others: top-dose activation, usual class: activators; AID 492947; beta-arrestin recruitment to beta2AR, cell-based reporter; P07550;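 also: potency is read from the fitted curve at half-maximal effect; 0% = DMSO controls and full agonism = EC100 isoproterenol or metaproterenol; nearly all actives have a fitted effect of over 65% in size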
Target sequence (P07550 whole entry, looked up): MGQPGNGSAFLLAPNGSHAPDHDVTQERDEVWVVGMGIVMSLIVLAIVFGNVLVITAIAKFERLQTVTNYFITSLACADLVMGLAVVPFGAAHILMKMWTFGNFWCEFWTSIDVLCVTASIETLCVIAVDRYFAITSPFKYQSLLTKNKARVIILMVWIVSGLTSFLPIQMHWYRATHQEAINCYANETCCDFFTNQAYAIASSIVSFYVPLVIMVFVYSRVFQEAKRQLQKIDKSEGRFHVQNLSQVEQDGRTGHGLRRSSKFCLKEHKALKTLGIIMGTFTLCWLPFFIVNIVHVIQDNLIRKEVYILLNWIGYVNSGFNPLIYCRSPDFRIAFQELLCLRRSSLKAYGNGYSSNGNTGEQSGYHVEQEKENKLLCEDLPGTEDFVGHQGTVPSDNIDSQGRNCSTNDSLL
TSHR antag: blocks TSH signaling through the human TSH receptor | P16473 | TSHR-expressing cells, TSH-stimulated cAMP HTRF, 2 h; hits give low values | activity change, negative = inhibition, % at 11.5 µM | hit rate 0.2% among 330,000 | AID 504810;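 active = activity change below a set negative limit, meaning inhibition stronger than a set level, cut at about -70% in these data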; also: % is scaled to controls: 0 for no effect and ±100 for the full control effect
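Competitive HTRF cAMP read-out (cryptate anti-cAMP antibody, cAMP-d2; 30 min, room temperature) in freshly harvested TSHR cells. Compounds added before TSH at EC80 (4nM final), followed by 2 hours' incubation at 37 deg C.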
Mm-Cpn inhibitor: inhibitors of Methanococcus maripaludis chaperonin TRiC (MmCpn); purified Mm-Cpn ATPase, ADP Transcreener TR-FRET; Potency, µM (titrated, usually from 76.9 µM), for inactives: at the highest dose activity, negative = inhibition, usual class: inhibitors; hit rate 0.031% among 330,000; also: potency is read from the fitted curve at half-maximal effect; % is scaled to controls: 0 for no effect and ±100 for the full control effect; nearly all actives have a fitted effect of over 80% in size
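Inhibition of chaperonin ATP hydrolysis is measured as reduced ADP production, detected by competitive TR-FRET in which signal falls with ADP. Final enzyme 25 nM and ATP 10 uM, reacted 30 min at 37°C.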
CCT chaperon mod: cytosolic chaperonin activity modulation | purified chaperonin ATPase assay, HTRF ADP detection, 30 min | activity change, % (concentration not given with the values), hits read low | hit rate 0.3% among 360,000; in the data active = activity change below about -30%; also: % is scaled to controls: 0 for no effect and ±100 for the full control effect
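TRiC (40 or 20 nM final, by batch activity) in 30 mM Tris pH 7.4, 100 mM KCl, 5 mM MgCl2, 1 mM DTT was treated with compound at 76 uM single dose, then 10 uM ATP, 30 min at 37 °C. ADP was read by HTRF Transcreener.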
TCR act: T cell receptor activation; Potency, µM (doses to about 9.22 µM), for the others: top-dose activation of IL-2 secretion, hits mostly activators; AID 504894; 330,000 tested, under 10 active; primary human leukocytes, anti-CD3, IL-2 HTRF, 48 h; also: % of control where 0% means no effect
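TCR engagement came from a-CD3 beads alone, with compounds added to primary human leukocytes for 48 hr. Secreted IL-2 bridged europium cryptate- and d2-labelled anti-IL-2 antibodies, giving FRET emission at 665nm after 320nm excitation.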
Active calls of the source: *; · = no result given; ! = repeats disagree; [ ] = remark or other dose. Unless noted, calls follow the shape of the dose curve; as a rule, active = well fitted curve in the direction sought with a large enough effect; inconclusive = small, poorly fitted or top-dose-only effect, or another doubt; inactive = no such curve, though single readings can be large; an effect the other way counts as inactive or inconclusive.

SMILES	B2AR arrestin	TSHR antag	Mm-Cpn inhibitor	CCT chaperon mod	TCR act
COc1ccccc1C(=O)Nc1ccc(S(=O)(=O)N2CCN(C)CC2)cc1	·	·	·	2	-4%
CC1Cc2ccccc2N1C(=O)CN1C(=O)COc2ccccc21 (configuration not stated)	0%	9	3%	0	·
CN(C(=O)NC1CCCCC1)[C@H]1C[C@H]2c3[nH]c4ccccc4c3CCN2C(=O)[C@H]1CO	·	·	·	-57*	·
Cc1cccc(C(C)(C)C)c1OCCCCN1CCCC1	0%	13	-2%	-59*	-22%
C[C@@H]1CC2[C@@H]3CC[C@H]4CC(=O)CC[C@]4(C)C3=CC[C@]2(C)[C@@]1(O)C(=O)CO (some centres not stated)	0%	-13	2%	-1	0%
CC1CCCC(N2CCN(S(=O)(=O)c3ccccc3)CC2)C1 (configuration not stated)	-1%	-108*	-4%	-4	3%
Cc1ccc(OCCCc2c(C)n[nH]c2C)cc1	0%	-9	-3%	-60*	7%
COc1ccc(C(=O)CCC(=O)NC2=NCCS2)cc1	0%	11	0%	-81*	-2%
COc1ccc(CCn2c(C)cc3c(c2=O)C(c2ccncc2)C(C#N)=C(N)O3)cc1OC (configuration not stated)	1%	7	0%[15.4 µM]	-36*	3%
CN(Cc1ccccc1Cl)C(=O)C1CC(=O)N(c2ccc3c(c2)OCCO3)C1 (configuration not stated)	-1%	6	1%	-7	-4%
CN(C)c1cccc(C(=O)NCc2ccc3c(c2)OCO3)c1	0%	-2	-5%	-40*	-5%
CN(C(=O)CSc1nc(N)nn1-c1ccccc1)c1ccccc1	0%	-10	-1%	-70*	-19%
O=C(CSc1nc2ccccc2c(=O)n1-c1ccc(F)cc1)Nc1cc(S(=O)(=O)N2CCOCC2)ccc1Cl	16µM*	3	-15%	-3	-1%
NC(=O)C1(C(N)=O)OC1c1ccc(Cl)c(Cl)c1 (configuration not stated)	0%	-2	-1%	-57*	2%
CC(=O)c1cccc(NC(=O)CCc2nnc3ccc(NCc4ccco4)nn23)c1	-1%	7	0%	1	5%
COc1ccc2c(-c3ccc(SC)cc3)c(-c3ccc(S(C)(=O)=O)cc3)sc2c1	-1%	4	-11%	0	9%
Cn1cccc1C(=S)N1CCOCC1	0%	7	0%	-1	1%
COc1ccc(NC(=O)CSc2nnc(CCC(=O)O)c(=O)n2N)cc1	0%	5	-2%	-56*	-1%
CCN(C(=O)CSc1ncccc1C(=O)O)C1CCCCC1	0%	13	1%	-1	8%
COc1ccc(CC(=O)Nc2ccc(N3CCN(c4ccc(OC)cc4)CC3)c(C#N)c2)cc1	0%	-8	-5%	-5	-2%
O=C(NCc1ccc2c(c1)OCO2)c1cc2ccccc2oc1=O	-1%	22	4%	-2	-5%[46.1 µM]
CCC1CN(C(=O)NCc2ccccc2)c2ccccc2O1 (configuration not stated)	0%	-72*	-1%	0	5%
O=C(COC(=O)c1ccccc1Nc1ccccc1)c1ccccc1	0%	-1	-1%	-2	·
C=CCOc1ccc(C(=O)/C=C2/C(=O)Nc3ccccc32)cc1	-1%	-11	-2%	-45*	0%
CCC(C)[C@@H](NC(=O)OC(C)(C)C)c1nnc(S(=O)(=O)Cc2cccc(C)c2)o1 (some centres not stated)	0%	-72*	-1%	0	1%
SMILES	B2AR arrestin	TSHR antag	Mm-Cpn inhibitor	CCT chaperon mod	TCR act
Cc1ccc(-c2csc(NC(=O)C3CCN(S(=O)(=O)c4cccs4)CC3)n2)cc1	0%	-36	-7%	-1	2%[46.1 µM]
COc1ccc(CNC(=O)CNC(=O)c2ccc(Br)o2)cc1OC	0%	1	0%	-107*	1%
CCOC(=O)C(CC)(CC)C(=O)/C=C/c1cccc(Br)c1	·	·	·	-2	-8%
COc1ccc(N(CC(=O)Nc2ccc(C)cc2C)S(=O)(=O)c2c(C)n[nH]c2C)cc1	0%	25	0%	2	1%
Cc1cccc(NC(=O)CNCC(=O)Nc2cccc(C)c2C)c1C	0%	2	1%	-49*	-11%
O=C(O)CCC(=O)Nc1nnc(C(F)(F)F)s1	0%	1	-3%	1	-2%
NS(=O)(=O)c1cccc(NC(=O)c2cc(-c3cccs3)nc3ccccc23)c1	1%	-7	-3%	0	-1%
O=C(COC(=O)c1cc(=O)[nH]c2ccccc12)NC1CCCC1	0%	-1	3%	-1	6%
Cc1cccc(OCC(=O)Nc2nc3ccc([N+](=O)[O-])cc3s2)c1C	-1%	-76*	2%	-2	6%
O=C(Nc1nnc(S(=O)(=O)N2CCCC2)s1)c1ccccc1F	1%	-103*	2%	0	1%
Cc1cc(C)nc(N(C#N)Cc2ccc([N+](=O)[O-])cc2)n1	4%	6	0%	0	-6%
CC1Cc2ccccc2N1C(=O)CN1C(=O)CN(C)C(=O)c2ccccc21 (configuration not stated)	0%	·	2%	-35*	2%
COc1ccc(N2CCN(CCCNC(=O)C3CCC(CNc4nc(=S)[nH]c5ccccc45)CC3)CC2)cc1 (configuration not stated)	0%	-1	-4%	1	-12%
COc1cc(OC)c(C(=O)CCC(=O)O)cc1OC	-1%	2	-1%	-31*	-2%[46.1 µM]
Cc1cccc(C)c1N1CCN(c2ccc3nnc(C(F)(F)F)n3n2)CC1	0%	-3	0%	3	7%
CC1=NN(C(N)=S)C(=O)C1N=Nc1cccc(C)c1 (configuration not stated)	1.3µM*	8	0%	0	1%
CCOC(=O)C1=CN(CC)S(=O)(=O)NC1c1ccc(F)c(Cl)c1 (configuration not stated)	-1%	40	2%	1	-4%[46.1 µM]
C=CCNC(=S)Nc1cccc2[nH]ncc12	0%	5	-3%	-32*	·
O=C(C1CCN(S(=O)(=O)c2ccc(F)cc2)CC1)N1CCOCC1	-1%	35	4%	-41*	-1%
O=C(C1CCN(Cc2ccc(F)cc2)CC1)N(CCc1ccccc1)Cc1ccccc1	0%	4	-20%	-2	-3%[46.1 µM]
Nc1c(C(=O)NCc2ccc3c(c2)OCO3)nnn1CC(=O)Nc1ccc(Br)cc1	0%	-114*	3%	-2	3%
